Screens deposited in PubChem by National Center for Advancing Translational Sciences (NCATS).
Hits are enriched below; roughly 19% of the tested compounds scored in any of these assays.
DT40 TDP1 CPT = qHTS for Inhibitors of human tyrosyl-DNA phosphodiesterase 1 (TDP1): qHTS in cells in presence of CPT; Potency, µM (series often up to 46.2 µM), most hits filed as inhibitors; AID 686979, 2013; chicken DT40 Tdp1-/-;hTDP1 cells + 20 nM CPT, ATP luminescence, 48 h; 420,000 tested, 12% active; also: nearly all actives have a fitted effect of over 55% in size
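Cell growth measured by CellTiter-Glo luminescence after a minimum 48 h, 37 C compound exposure with 20 nM CPT in Tdp1-knockout DT40 cells stably expressing hTDP1, seeded 400/well; qHTS titration format.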
S-ASM inh = Inhibitors of Secretory Acid Sphingomyelinase (S-ASM): qHTS. placental ASM, HMU-PC fluorogenic substrate, 60 min. 340,000 tested, 0.006% active. Potency, µM (titrated, usually from 57.5 µM), usual class: inhibitors. Sphingomyelin phosphodiesterase (Homo sapiens), P17405
Target sequence (P17405 47-631 limits assumed): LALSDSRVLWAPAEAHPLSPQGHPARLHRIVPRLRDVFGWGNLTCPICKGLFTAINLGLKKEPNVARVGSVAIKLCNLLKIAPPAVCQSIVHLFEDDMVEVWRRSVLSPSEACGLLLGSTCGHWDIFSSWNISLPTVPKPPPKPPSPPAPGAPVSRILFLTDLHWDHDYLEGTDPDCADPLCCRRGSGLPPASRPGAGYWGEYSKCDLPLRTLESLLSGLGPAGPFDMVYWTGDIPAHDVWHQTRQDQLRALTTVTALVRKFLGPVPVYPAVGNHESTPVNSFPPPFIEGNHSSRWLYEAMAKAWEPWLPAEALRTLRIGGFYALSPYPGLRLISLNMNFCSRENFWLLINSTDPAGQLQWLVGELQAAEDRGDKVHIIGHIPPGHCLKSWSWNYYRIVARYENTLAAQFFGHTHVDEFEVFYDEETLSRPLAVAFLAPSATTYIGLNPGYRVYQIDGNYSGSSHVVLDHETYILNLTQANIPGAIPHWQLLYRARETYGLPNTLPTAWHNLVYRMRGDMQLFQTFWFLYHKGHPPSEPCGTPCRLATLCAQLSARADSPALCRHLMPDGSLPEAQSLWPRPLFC
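HMU-PC0 cleavage (9 uM final) by human placental ASM, 60 min at 37 °C following 10 min compound exposure at RT; stopped at pH 10, fluorescence Ex 386/Em 447 nm.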
TGFb SMAD3 inh = qHTS for Inhibitors of TGF-b | 410,000 tested, 1.2% active | AID 588855, 2011 | Potency, µM (top dose mostly 46.1 µM), usual class: inhibitors | HepG2 CAGA-GFP TGF-b/SMAD3 reporter, GFP fluorescence, 18 h; TGF-beta stimulated, 500 pg/mL final; also: nearly all actives have a fitted effect of over 65% in size
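TGF-beta reporter screen: HEPG2 CAGA-GFP, 1% FBS, 500 pg/mL TGF-beta final, 18 h; per-cell GFP summed per well; curves fitted and categorized by class.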
DT40 TDP1 no CPT = qHTS for Inhibitors of human tyrosyl-DNA phosphodiesterase 1 (TDP1): qHTS in cells in absence of CPT; DT40 Tdp1-/- hTDP1 cells, no CPT, ATP luminescence, 48 h; Potency, µM (titrated, usually from 46.2 µM), usual class: inhibitors; 420,000 tested, 15% active; AID 686978, 2013; also: nearly all actives have a fitted effect of over 55% in size
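Chicken DT40 Tdp1-/- cells stably complemented with human TDP1 were seeded at 400 cells/well with DMSO in place of 20 nM camptothecin. After compound pinning, cells grew at least 48 hr at 37 °C; viability read by CellTiter-Glo luminescence.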
HepG2 tox = qHTS for Inhibitors of TGF-b: Cytotox Counterscreen; HepG2 CAGA-GFP viability, ATP luminescence, 18 h; Potency, µM (highest dose often 46.1 µM), hits mostly cytotoxic; 410,000 tested, 0.76% active
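HepG2 CAGA-GFP cells (1000/well, DMEM with 1% FBS) received compound, then TGF-beta at 500 pg/mL final, and were incubated 18 hours at 37 degrees C. Viability was read by CellTiter-Glo luminescence. Media-only wells were set as complete cell-killing and DMSO as no toxicity.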
IL-1B inflam inh = qHTS for Inhibitors of Inflammasome Signaling: IL-1-beta AlphaLISA Primary Screen | THP-1 LPS/ATP IL-1B secretion, AlphaLISA, 16 h; active compounds read low | activity change, % at 57.5 µM | 360,000 tested, 4.7% active | AID 743279, 2014; in the data active = activity change below about -50%; inconclusive = mostly about -30% to -49%
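Secreted IL-1B measured by AlphaLISA bead assay after 16 h compound exposure of THP-1 cells; compounds (final up to 57.5 uM) added 1 h before LPS (250 ng/mL) and ATP (1.25 mM) stimulation; lower signal means less secretion.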
Each line names hits and unclear results; the compound was inactive in the other large screens. Unless noted, calls follow the shape of the dose curve; as a rule, active = well fitted curve in the direction sought with a large enough effect; inconclusive = small, poorly fitted or top-dose-only effect, or another doubt; inactive = no such curve, though single readings can be large; an effect the other way counts as inactive or inconclusive.

Cc1ccc(C(C)C)c(OCCCn2c(=O)oc3ccccc32)c1	DT40 TDP1 CPT inconclusive, DT40 TDP1 no CPT inconclusive (no result: S-ASM inh, IL-1B inflam inh)
Cc1ccc(Cn2c(SCC(=O)N3CC(=O)Nc4ccccc43)nc3ccccc3c2=O)cc1	DT40 TDP1 CPT inconclusive, DT40 TDP1 no CPT inconclusive
CCN(CC)S(=O)(=O)c1ccc(N2CCCC2)c(NS(=O)(=O)c2ccccc2)c1	DT40 TDP1 CPT 23.1µM, DT40 TDP1 no CPT inconclusive
CCOc1cc(C)c(S(=O)(=O)Nc2ccc(F)cc2)cc1C	DT40 TDP1 CPT 16µM, TGFb SMAD3 inh inconclusive, DT40 TDP1 no CPT 16µM
O=C(NCC(c1cccs1)N1CCOCC1)c1cn(-c2ccccc2)nc1-c1ccc(Cl)cc1 (stereo not given)	DT40 TDP1 CPT inconclusive, DT40 TDP1 no CPT inconclusive, IL-1B inflam inh inconclusive (no result: S-ASM inh)
O=C(Nc1nc2ccccc2n1CCOc1ccccc1Cl)c1ccccc1	DT40 TDP1 CPT inconclusive, DT40 TDP1 no CPT inconclusive (no result: S-ASM inh, IL-1B inflam inh)
CC(=O)NC(c1ccc(C)cc1)c1cc([N+](=O)[O-])c2cccnc2c1O (stereo not given)	DT40 TDP1 CPT 5.8µM, TGFb SMAD3 inh inconclusive, DT40 TDP1 no CPT 14.6µM
O=C(CCl)Nc1ccccc1C(=O)NCc1ccccc1	DT40 TDP1 CPT 23µM, DT40 TDP1 no CPT inconclusive, IL-1B inflam inh -83
COC(=O)c1ccc(Oc2cc(C)nc(-n3nc(C)cc3C)n2)cc1	DT40 TDP1 CPT 0.73µM, TGFb SMAD3 inh inconclusive, DT40 TDP1 no CPT 0.58µM
CCOCCn1c(=O)c2c(nc3n2CCN3c2ccc(C)c(C)c2)n(C)c1=O	none (no result: S-ASM inh, IL-1B inflam inh)
CCN(CC)S(=O)(=O)c1ccc(N2CCCC2)c(NS(=O)(=O)c2ccc(OC)cc2)c1	DT40 TDP1 CPT inconclusive, TGFb SMAD3 inh inconclusive, DT40 TDP1 no CPT 16.4µM
O=C(Cn1ccc2cc(S(=O)(=O)N3CCCCC3)ccc21)NCCc1ccc(Cl)cc1	DT40 TDP1 CPT inconclusive, TGFb SMAD3 inh inconclusive, DT40 TDP1 no CPT inconclusive (no result: S-ASM inh, IL-1B inflam inh)
O=C(Nc1cccc(C(=O)NC2CC2)c1)c1ccc(Cl)c(S(=O)(=O)N2CCOCC2)c1	DT40 TDP1 no CPT inconclusive
CC(C)(C)C1(O)CC(C(F)(F)F)=NN1C(=O)Cc1ccc([N+](=O)[O-])cc1 (stereo not given)	DT40 TDP1 CPT inconclusive, DT40 TDP1 no CPT inconclusive
Cc1sc(NC(=O)/C=C/c2ccc3c(c2)OCO3)nc1-c1ccccc1	DT40 TDP1 CPT 15µM, TGFb SMAD3 inh inconclusive, DT40 TDP1 no CPT 16µM
Cc1cccc(C)c1NC(=O)CN(C)C(=O)c1cccc(S(=O)(=O)N2CCN(C)CC2)c1	DT40 TDP1 CPT inconclusive, DT40 TDP1 no CPT inconclusive
Cc1cc(NC(=O)/C(C#N)=C/c2ccc(-c3cccc(C(F)(F)F)c3)o2)n(-c2ccccc2)n1	TGFb SMAD3 inh inconclusive, DT40 TDP1 no CPT inconclusive
COc1ccc(-c2cn3nc(SCC(=O)Nc4ccccc4F)ccc3n2)cc1	DT40 TDP1 CPT inconclusive, DT40 TDP1 no CPT inconclusive (no result: S-ASM inh, IL-1B inflam inh)
COC(=O)CSc1nc(C)cc(Oc2ccccc2)n1	none
Cn1c(=O)c2[nH]c(CCNC(=O)c3ccccc3)nc2n(C)c1=O	none
CC(C)Oc1cc(NC(=O)CSCC(=O)Nc2cccc(C(F)(F)F)c2)c(Cl)cc1Cl	TGFb SMAD3 inh 11.2µM
Cn1c(SCC(=O)O)nc2ccccc2c1=O	none
COc1ccc(NC(=O)[C@@H]2CCCN2S(=O)(=O)c2ccc(Cl)cc2)cc1	DT40 TDP1 CPT inconclusive, DT40 TDP1 no CPT inconclusive
CCn1cc2nc(SCc3cccc(C(F)(F)F)c3)n(Cc3ccc(Cl)cc3)c(=O)c2n1	DT40 TDP1 CPT 15µM, DT40 TDP1 no CPT 8.2µM (no result: S-ASM inh, IL-1B inflam inh)
O=C(NCCCN1CCCC1)c1[nH]c(C(F)(F)F)nc1-c1ccccc1	none (no result: S-ASM inh)
Cc1ccc(C(=O)Nc2c(C(=O)NCc3ccc(Cl)cc3)sc3nc(C)cc(C)c23)cc1	DT40 TDP1 CPT 9.2µM, DT40 TDP1 no CPT 13µM (no result: S-ASM inh, TGFb SMAD3 inh, IL-1B inflam inh)
N#Cc1ccc(/C=C2/C=Cc3ccccc32)cc1	DT40 TDP1 CPT inconclusive (no result: S-ASM inh, IL-1B inflam inh)
COCCNC(=O)C(=O)NCC(c1cccnc1)N1CCN(c2ccccc2)CC1 (stereo not given)	none (no result: S-ASM inh, IL-1B inflam inh)
Cc1cnc(C(=O)OCC(=O)NCc2ccc3c(c2)OCO3)cn1	none
CCOC(=O)c1cccnc1SCC(=O)N(CC)c1cccc(C)c1	DT40 TDP1 CPT 23.1µM, DT40 TDP1 no CPT inconclusive
Cc1cc(C)c(S(=O)(=O)Nc2ccc3oc4c(c3c2)CCCC4)cc1C	DT40 TDP1 CPT 16µM, TGFb SMAD3 inh inconclusive, DT40 TDP1 no CPT inconclusive (no result: S-ASM inh, IL-1B inflam inh)
COc1ccc(-c2noc(CCCC(=O)NC3CCCC3)n2)cc1	DT40 TDP1 CPT 16µM, DT40 TDP1 no CPT 16µM
CC(C(=O)OCC(=O)N1CCCCC1)N1C(=O)c2ccccc2C1=O (stereo not given)	DT40 TDP1 CPT inconclusive, TGFb SMAD3 inh inconclusive, DT40 TDP1 no CPT inconclusive
CCN1C(=O)[C@H]2[C@@H](c3ccc(-c4cccc(Cl)c4)cc3)N[C@@](Cc3ccccc3)(C(=O)OC)[C@H]2C1=O	DT40 TDP1 CPT inconclusive, TGFb SMAD3 inh inconclusive, DT40 TDP1 no CPT inconclusive, IL-1B inflam inh inconclusive
O=C(Nc1ccc(C(O)(C(F)(F)F)C(F)(F)F)cc1)c1ccc(Cl)c([N+](=O)[O-])c1	DT40 TDP1 CPT 11.6µM, S-ASM inh inconclusive, TGFb SMAD3 inh inconclusive, DT40 TDP1 no CPT 18.4µM, IL-1B inflam inh -100.7
COc1cccc(CNC(=O)CCC2CCCN(Cc3cc4ccccc4o3)C2)c1 (stereo not given)	DT40 TDP1 CPT 18µM, TGFb SMAD3 inh inconclusive, DT40 TDP1 no CPT 26µM, IL-1B inflam inh -60
